The text below walks through data of paper PMC7862700, “An all-to-all approach to the identification of sequence-specific readers for epigenetic DNA modifications on cytosine”.

What all share (test): DAPPL (digital affinity profiling via proximity ligation, sequencing); 10 mM Tris-HCl pH 7.5, 50 mM NaCl, 1 mM DTT, 4% glycerol, room temperature, 30 min; GST-TFs on glutathione beads, 16-mer random dsDNA library, 0.1% formaldehyde crosslink after washing; high values mean tight binding
For one test, the target named is T1, FLI1 (Homo sapiens, UniProt Q01543 1-452).
T1 sequence: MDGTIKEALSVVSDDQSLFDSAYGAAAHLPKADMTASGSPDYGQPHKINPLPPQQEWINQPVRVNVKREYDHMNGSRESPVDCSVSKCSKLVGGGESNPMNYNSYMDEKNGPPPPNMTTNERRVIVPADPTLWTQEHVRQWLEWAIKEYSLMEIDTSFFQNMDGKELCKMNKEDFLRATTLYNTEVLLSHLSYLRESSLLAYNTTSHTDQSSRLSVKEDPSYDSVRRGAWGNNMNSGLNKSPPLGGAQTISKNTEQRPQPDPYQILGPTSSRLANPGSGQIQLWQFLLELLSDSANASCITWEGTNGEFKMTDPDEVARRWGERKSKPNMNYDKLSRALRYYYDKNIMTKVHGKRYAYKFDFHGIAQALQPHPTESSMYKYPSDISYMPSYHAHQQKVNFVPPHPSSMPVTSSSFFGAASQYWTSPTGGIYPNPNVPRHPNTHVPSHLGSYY
Conditions: protein: recombinant; tags: N-terminal GST; dsDNA, one strand shown. Put shortly: (§1)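 The binding signal reported is, for every hexamer, its read frequency for a factor over its read frequency for the tag-only sample. Reads came from pools of yeast-expressed, GST-fused human transcription factors on glutathione beads, barcoded with DNA and mixed with that sample, which were incubated with 200 nmole of a random double-stranded 16-mer DNA library in Tris/NaCl/DTT/glycerol buffer at room temperature for 30 min. After washing, the pools were crosslinked with 0.1% formaldehyde, proximity-ligated with BsaI/T4 ligase for 1 h at 37 °C, PCR-amplified and sequenced on an Illumina NextSeq500.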

For a further test, the target named is T2, ELK1 (Homo sapiens, UniProt P19419 1-428).
T2 sequence: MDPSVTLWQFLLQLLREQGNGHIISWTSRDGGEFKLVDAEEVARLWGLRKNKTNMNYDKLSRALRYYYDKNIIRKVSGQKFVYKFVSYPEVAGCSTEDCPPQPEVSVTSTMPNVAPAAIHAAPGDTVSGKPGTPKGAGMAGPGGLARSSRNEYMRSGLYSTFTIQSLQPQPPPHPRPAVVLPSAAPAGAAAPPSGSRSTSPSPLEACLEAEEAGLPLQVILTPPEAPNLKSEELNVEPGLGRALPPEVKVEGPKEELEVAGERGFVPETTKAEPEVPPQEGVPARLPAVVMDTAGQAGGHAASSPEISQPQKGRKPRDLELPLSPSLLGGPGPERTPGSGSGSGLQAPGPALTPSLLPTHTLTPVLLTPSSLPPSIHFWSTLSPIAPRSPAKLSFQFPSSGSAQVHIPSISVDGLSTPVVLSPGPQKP
Conditions: protein: recombinant; tags: N-terminal GST; dsDNA, one strand shown. Put shortly: as §1

Another test concerns the target T3, GABPA (Homo sapiens, UniProt Q06546 1-454).
T3 sequence: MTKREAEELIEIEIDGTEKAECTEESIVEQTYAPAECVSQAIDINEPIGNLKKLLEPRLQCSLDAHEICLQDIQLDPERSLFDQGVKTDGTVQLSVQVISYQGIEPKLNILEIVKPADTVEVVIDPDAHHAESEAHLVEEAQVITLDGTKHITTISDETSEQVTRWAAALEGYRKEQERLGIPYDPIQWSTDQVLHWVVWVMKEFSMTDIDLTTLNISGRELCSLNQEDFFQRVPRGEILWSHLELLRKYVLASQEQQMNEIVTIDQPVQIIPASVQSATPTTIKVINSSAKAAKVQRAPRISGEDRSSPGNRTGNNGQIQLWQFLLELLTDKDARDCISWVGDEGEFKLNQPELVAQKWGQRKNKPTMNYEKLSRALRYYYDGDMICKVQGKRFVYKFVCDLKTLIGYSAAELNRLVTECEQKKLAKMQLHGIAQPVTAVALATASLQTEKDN
The following applies: protein: recombinant; tags: N-terminal GST; dsDNA, one strand shown. An outline of the steps:
as §1

The next test deals with T4, ERG (Homo sapiens, UniProt P11308 1-479).
T4 sequence: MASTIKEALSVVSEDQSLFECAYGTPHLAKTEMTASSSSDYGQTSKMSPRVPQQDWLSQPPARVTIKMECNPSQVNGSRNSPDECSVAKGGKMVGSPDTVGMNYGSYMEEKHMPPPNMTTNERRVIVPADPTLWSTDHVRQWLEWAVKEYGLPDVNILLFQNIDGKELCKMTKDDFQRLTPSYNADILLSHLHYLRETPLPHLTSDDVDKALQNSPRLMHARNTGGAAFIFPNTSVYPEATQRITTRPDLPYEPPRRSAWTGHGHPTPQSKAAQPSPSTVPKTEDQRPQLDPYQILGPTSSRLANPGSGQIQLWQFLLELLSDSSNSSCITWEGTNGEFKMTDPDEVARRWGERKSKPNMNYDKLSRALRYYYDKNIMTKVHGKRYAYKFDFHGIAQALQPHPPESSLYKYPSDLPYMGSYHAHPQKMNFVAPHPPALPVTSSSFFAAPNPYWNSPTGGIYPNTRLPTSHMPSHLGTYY
Conditions: protein: recombinant; tags: N-terminal GST; dsDNA, one strand shown. Put shortly: as §1

The target of another test is ELF1 (Homo sapiens, UniProt P32519 1-619). Conditions: protein: recombinant; tags: N-terminal GST; dsDNA, one strand shown. Put shortly:
as §1

A further test addresses T5, EHF (Homo sapiens, UniProt Q9NZC4 1-300).
T5 sequence: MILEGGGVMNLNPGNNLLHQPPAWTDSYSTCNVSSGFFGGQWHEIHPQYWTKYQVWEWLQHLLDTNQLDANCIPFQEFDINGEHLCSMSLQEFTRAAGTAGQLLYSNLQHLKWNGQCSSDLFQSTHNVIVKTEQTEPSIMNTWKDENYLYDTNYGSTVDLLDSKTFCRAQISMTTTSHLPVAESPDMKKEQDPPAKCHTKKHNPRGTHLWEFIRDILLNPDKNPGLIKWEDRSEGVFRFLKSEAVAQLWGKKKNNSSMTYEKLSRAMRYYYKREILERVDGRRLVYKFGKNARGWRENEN
Conditions: protein: recombinant; tags: N-terminal GST; dsDNA, one strand shown. An outline of the steps:
as §1

A further test addresses SPI1 (Homo sapiens, UniProt P17947 1-270). The following applies: protein: recombinant; tags: N-terminal GST; dsDNA, one strand shown. Put shortly:
as §1

A further test has as its target SPIB (Homo sapiens, UniProt Q01892 1-262). The following applies: protein: recombinant; tags: N-terminal GST; dsDNA, one strand shown. An outline of the steps:
as §1

The next test addresses T6, ELK3 (Homo sapiens, UniProt P41970 1-407).
T6 sequence: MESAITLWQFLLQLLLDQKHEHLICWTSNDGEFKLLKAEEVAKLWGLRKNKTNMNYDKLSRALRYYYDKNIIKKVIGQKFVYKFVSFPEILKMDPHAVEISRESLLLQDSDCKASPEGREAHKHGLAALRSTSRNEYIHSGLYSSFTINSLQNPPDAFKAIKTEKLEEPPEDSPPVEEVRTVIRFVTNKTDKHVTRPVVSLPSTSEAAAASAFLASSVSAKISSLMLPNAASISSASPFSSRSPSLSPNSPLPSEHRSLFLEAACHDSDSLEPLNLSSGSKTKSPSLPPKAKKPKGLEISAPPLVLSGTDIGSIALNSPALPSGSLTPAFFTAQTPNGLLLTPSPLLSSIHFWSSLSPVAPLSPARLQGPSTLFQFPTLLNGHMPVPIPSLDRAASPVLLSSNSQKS
Conditions: protein: recombinant; tags: N-terminal GST; dsDNA, one strand shown. An outline of the steps: as §1

The target in another test is T7, FEV (Homo sapiens, UniProt Q99581 1-238).
T7 sequence: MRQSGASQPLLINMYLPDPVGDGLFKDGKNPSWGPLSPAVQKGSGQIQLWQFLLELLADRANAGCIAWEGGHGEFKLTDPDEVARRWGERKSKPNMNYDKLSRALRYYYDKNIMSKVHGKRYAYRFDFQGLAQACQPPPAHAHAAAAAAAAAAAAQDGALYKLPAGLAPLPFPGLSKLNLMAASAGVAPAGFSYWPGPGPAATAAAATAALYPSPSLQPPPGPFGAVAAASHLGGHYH
The following applies: protein: recombinant; tags: N-terminal GST; dsDNA, one strand shown. An outline of the steps:
as §1

A further test deals with ETV5 (Homo sapiens, UniProt P41161 1-510). Conditions: protein: recombinant; tags: N-terminal GST; dsDNA, one strand shown. An outline of the steps: as §1
For a further test, the target named is HSF1 (Homo sapiens, UniProt Q00613 1-529). The following applies: protein: recombinant; tags: N-terminal GST; chain copies: 3; dsDNA, one strand shown. An outline of the steps: as §1
In a further test the target is T8, SPIC (Homo sapiens, UniProt Q8N5J4 1-248).
T8 sequence: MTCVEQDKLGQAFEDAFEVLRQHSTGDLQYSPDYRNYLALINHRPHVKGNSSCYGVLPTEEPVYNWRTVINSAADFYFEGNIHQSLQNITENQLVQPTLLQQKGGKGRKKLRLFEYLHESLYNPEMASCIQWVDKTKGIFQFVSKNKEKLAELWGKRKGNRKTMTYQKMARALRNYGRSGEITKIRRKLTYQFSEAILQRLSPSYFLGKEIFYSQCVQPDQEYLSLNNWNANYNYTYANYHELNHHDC
Conditions: protein: recombinant; tags: N-terminal GST; dsDNA, one strand shown. Put shortly: as §1

The next test deals with ELF4 (Homo sapiens, UniProt Q99607 1-663). Conditions: protein: recombinant; tags: N-terminal GST; dsDNA, one strand shown. An outline of the steps: as §1
The next test deals with T9, ELK4 (Homo sapiens, UniProt P28324-2 1-405).
T9 sequence: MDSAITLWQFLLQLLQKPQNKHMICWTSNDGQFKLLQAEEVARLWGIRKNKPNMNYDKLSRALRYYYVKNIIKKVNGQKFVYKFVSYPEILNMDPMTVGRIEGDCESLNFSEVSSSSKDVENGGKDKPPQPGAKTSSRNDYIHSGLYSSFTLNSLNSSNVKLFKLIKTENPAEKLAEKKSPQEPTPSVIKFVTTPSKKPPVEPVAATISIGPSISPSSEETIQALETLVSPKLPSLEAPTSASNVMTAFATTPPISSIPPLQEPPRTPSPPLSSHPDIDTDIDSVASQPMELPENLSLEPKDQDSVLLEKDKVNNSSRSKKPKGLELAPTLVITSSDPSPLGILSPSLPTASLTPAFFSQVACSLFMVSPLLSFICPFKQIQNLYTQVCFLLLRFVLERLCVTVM
The following applies: protein: recombinant; tags: N-terminal GST; dsDNA, one strand shown. An outline of the steps: as §1

In another test the target is T10, ETV2 (Homo sapiens, UniProt O00321 1-342).
T10 sequence: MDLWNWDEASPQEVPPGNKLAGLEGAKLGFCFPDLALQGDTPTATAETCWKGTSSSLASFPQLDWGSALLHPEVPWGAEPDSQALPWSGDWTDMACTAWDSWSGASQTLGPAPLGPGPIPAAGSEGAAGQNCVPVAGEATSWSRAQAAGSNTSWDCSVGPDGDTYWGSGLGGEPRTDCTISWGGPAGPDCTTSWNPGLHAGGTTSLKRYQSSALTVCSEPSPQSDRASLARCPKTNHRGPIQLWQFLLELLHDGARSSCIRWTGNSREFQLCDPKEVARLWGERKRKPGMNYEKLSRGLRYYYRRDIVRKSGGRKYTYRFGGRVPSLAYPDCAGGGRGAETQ
The following applies: protein: recombinant; tags: N-terminal GST; dsDNA, one strand shown. An outline of the steps: as §1

A further test deals with CRX (Homo sapiens, UniProt O43186 1-299). Conditions: protein: recombinant; tags: N-terminal GST; dsDNA, one strand shown. An outline of the steps: as §1
Another test addresses ETV1 (Homo sapiens, UniProt P50549 1-477). Conditions: protein: recombinant; tags: N-terminal GST; dsDNA, one strand shown. An outline of the steps:
as §1

HSF1, sequence (Q00613 whole entry): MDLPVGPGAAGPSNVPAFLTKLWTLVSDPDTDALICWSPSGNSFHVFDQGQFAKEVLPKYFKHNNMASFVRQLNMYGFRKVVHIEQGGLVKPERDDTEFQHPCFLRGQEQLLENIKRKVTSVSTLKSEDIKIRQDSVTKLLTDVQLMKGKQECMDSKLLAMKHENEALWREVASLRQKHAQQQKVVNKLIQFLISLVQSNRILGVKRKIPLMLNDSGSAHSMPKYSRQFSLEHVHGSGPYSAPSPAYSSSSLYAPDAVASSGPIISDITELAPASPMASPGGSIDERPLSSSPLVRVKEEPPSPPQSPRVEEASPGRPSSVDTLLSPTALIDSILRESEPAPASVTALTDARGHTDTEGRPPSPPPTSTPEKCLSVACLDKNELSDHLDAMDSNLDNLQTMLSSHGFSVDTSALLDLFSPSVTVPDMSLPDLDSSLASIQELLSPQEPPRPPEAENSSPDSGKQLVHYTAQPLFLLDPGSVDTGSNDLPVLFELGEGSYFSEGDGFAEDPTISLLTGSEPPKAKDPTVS
ETV1, sequence (P50549 whole entry): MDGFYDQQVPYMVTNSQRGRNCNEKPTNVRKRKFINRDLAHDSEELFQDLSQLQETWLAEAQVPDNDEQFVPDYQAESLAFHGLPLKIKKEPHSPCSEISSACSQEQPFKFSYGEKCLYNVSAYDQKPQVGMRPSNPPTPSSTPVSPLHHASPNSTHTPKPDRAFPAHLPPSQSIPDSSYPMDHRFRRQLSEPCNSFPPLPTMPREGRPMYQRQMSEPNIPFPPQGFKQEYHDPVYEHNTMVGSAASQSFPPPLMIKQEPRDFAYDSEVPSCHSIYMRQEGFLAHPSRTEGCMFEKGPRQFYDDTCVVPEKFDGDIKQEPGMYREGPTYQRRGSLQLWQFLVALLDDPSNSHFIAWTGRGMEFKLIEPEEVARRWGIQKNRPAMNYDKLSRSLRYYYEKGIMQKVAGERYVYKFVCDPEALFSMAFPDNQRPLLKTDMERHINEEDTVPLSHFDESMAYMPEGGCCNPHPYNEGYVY
ELF1, sequence (P32519 whole entry): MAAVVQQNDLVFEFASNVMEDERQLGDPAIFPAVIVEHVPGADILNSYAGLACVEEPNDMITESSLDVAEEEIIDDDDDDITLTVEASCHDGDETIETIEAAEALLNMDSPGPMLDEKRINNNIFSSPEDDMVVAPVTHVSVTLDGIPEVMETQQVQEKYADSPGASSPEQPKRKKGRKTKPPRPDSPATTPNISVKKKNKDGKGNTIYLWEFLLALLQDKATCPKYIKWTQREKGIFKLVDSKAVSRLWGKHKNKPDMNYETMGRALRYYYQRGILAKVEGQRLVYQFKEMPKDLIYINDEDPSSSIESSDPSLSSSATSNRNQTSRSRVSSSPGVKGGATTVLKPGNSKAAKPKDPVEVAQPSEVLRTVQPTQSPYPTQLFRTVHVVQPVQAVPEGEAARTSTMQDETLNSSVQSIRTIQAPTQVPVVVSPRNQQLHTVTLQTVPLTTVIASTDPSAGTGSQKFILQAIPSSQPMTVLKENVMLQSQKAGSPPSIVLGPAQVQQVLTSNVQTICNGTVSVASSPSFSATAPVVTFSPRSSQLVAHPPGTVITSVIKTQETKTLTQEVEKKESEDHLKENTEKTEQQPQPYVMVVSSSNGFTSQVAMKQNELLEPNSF
SPIB, sequence (Q01892 whole entry): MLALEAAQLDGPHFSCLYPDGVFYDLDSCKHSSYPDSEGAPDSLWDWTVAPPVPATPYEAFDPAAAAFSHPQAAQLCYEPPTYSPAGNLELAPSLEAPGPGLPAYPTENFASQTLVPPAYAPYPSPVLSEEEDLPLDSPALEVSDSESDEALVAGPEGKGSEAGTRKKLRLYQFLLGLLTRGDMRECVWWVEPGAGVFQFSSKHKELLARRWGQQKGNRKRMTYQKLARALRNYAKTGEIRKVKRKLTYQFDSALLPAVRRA
ETV5, sequence (P41161 whole entry): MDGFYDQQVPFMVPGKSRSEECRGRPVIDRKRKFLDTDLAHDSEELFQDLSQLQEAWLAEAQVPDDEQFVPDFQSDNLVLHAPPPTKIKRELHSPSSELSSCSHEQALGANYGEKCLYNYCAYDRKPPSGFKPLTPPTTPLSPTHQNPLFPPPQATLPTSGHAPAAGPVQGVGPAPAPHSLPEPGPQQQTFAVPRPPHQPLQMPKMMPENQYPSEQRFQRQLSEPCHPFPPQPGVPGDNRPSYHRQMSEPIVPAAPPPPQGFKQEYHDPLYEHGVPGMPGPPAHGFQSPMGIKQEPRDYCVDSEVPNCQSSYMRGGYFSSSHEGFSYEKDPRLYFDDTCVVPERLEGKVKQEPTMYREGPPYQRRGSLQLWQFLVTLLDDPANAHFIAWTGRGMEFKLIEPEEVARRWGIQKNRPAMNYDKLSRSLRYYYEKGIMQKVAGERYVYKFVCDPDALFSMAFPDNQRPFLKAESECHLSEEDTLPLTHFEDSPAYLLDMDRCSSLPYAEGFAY
CRX, sequence (O43186 whole entry): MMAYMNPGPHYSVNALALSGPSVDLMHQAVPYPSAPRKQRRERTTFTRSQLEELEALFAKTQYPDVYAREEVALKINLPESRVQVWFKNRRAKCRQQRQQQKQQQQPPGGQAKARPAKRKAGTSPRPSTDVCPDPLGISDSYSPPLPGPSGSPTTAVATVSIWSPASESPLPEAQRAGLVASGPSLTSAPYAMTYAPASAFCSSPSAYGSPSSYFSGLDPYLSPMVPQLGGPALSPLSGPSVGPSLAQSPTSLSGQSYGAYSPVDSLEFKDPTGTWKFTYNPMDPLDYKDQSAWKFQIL
ELF4, sequence (Q99607 whole entry): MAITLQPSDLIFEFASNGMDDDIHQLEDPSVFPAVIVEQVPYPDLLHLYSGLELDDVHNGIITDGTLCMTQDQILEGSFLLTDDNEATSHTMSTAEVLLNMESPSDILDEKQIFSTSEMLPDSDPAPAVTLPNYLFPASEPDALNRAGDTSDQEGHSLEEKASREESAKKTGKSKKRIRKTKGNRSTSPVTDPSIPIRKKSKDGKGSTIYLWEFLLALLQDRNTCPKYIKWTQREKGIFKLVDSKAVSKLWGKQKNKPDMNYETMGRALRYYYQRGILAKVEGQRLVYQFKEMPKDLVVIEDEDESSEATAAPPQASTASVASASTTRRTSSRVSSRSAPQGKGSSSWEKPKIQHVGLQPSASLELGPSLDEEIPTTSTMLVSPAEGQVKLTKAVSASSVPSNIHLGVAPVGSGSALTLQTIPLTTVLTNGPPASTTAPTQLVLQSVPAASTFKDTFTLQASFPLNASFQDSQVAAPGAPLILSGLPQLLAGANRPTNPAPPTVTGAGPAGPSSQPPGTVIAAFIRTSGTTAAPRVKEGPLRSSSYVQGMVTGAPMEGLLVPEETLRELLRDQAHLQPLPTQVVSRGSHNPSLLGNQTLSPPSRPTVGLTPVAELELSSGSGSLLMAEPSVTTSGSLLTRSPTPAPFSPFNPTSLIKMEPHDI

Take ACTCGA: the binding signal is 1.35 fold enrichment (6-mer frequency, TF over GST control) with FLI1; 1.48 fold enrichment (6-mer frequency, TF over GST control) with ELK1; 1.44 fold enrichment (6-mer frequency, TF over GST control) with GABPA; 1.22 fold enrichment (6-mer frequency, TF over GST control) with ERG; 1.49 fold enrichment (6-mer frequency, TF over GST control) with ELF1; 1.14 fold enrichment (6-mer frequency, TF over GST control) in the test with EHF. Besides, the binding signal is 1.26 fold enrichment (6-mer frequency, TF over GST control) with SPI1; 1.24 fold enrichment (6-mer frequency, TF over GST control) with SPIB; 1.27 fold enrichment (6-mer frequency, TF over GST control) with ELK3; 1.29 fold enrichment (6-mer frequency, TF over GST control) with FEV; 1.27 fold enrichment (6-mer frequency, TF over GST control) with ETV5; 1.99 fold enrichment (6-mer frequency, TF over GST control) in the test with HSF1. For the same sequence, the binding signal with SPIC was 1.51 fold enrichment (6-mer frequency, TF over GST control); with ELF4 it was 1.31 fold enrichment (6-mer frequency, TF over GST control); with ELK4, 1.35 fold enrichment (6-mer frequency, TF over GST control); with ETV2 it was 1.46 fold enrichment (6-mer frequency, TF over GST control); with CRX it was 1.37 fold enrichment (6-mer frequency, TF over GST control); with ETV1, 1.33 fold enrichment (6-mer frequency, TF over GST control).
